Reference: PubChem BioAssay AID602350 (Broad Institute, 2012)
Results with a measured potency or affinity are listed apart. Calls of active or inactive are those of the source.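 How the source made its calls: active means absorbance falls by 30% or more versus neutral controls, with a potency fitted within twice the top valid dose; inconclusive means no clear call, values can overlap the other calls; inactive means change opposite to expected direction, plus the rest.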

Each molecule was assayed against Protein disulfide-isomerase (Homo sapiens) (UniProt P07237) (assay: PDI inhibitors, insulin aggregation turbidity, dose response, biochemical, absorbance, cherry-picked samples (AID 602350)). Conditions: recombinant PDI insulin aggregation, absorbance 650 nm, 90 min; series mostly up to 19.5 µM.
Sequence of Protein disulfide-isomerase (Homo sapiens) (P07237 whole entry, looked up): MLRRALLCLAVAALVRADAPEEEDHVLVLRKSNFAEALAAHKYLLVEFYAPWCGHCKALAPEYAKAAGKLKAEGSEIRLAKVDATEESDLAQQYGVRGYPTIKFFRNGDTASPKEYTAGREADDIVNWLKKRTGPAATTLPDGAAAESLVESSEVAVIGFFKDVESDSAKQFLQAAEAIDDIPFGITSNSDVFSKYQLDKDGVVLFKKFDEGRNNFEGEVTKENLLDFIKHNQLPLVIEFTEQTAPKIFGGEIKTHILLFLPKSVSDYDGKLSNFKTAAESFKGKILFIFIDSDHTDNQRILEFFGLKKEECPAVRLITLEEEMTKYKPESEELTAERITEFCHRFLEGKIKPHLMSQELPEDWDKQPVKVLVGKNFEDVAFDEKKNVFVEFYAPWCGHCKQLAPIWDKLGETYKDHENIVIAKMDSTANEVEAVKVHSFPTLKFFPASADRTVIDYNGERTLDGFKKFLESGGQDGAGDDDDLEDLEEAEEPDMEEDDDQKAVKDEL

outcome, inactive:
COC(=O)c1ccc(NC(=S)NCCc2cccc(C)c2)cc1
CCCN(CCC)S(=O)(=O)c1ccc(C(=O)Nc2nnc(COC)o2)cc1
CCOc1cc(N2CCOCC2)c(OCC)cc1NC(=O)Cc1ccccc1OC
Cc1cc(NC(=O)COC(=O)C2CC(=O)N(c3ccccc3)C2)no1 (configuration not stated)
S=C(NCCc1ccccc1)Nc1ccccn1
Cc1cc(Cl)ccc1OCc1n[nH]c(=S)n1C1CCCCC1
CN(c1ccccc1)S(=O)(=O)c1cc(C(=O)N2CCN(c3ncccn3)CC2)ccc1Cl
CCC1Nc2ncnc(N3CCCCC3)c2N(Cc2ccc(C)cc2)C1=O (configuration not stated)
Cc1nnc(SCc2cc(=O)oc3cc(O)ccc23)n1Cc1ccccc1
COc1ccc(Cl)cc1NC(=O)COC(=O)C1CC1
CCC(=O)N1CCc2cc(S(=O)(=O)CCC(=O)NCc3ccco3)ccc21
CC(NC(=O)COC(=O)Cc1ccccc1[N+](=O)[O-])c1ccccc1 (configuration not stated)
O=C(CCS(=O)(=O)c1ccccc1)N(CCCN1CCOCC1)c1nc2ccccc2s1
CCOc1ccc(/C=N/OC(C)C(=O)NCc2ccc3c(c2)OCO3)cc1 (configuration not stated)
O=S(=O)(c1cc(F)ccc1F)N1CCN(c2ncccn2)CC1
CCCc1cc(=O)[nH]c(SCCOc2ccc(OCC)cc2)n1
CCOC(=O)Oc1c(OC)cc(C(=O)O[C@@H]2C[C@@H]3CN4CCc5c([nH]c6cc(OC)ccc56)[C@H]4C[C@@H]3[C@H](C(=O)OC)[C@H]2OC)cc1OC
